TbPYK inhibitor: inhibitors of Trypanosoma brucei pyruvate kinase. Q57TT1. TbPYK enzyme, Kinase-Glo Plus ATP luminescence, 45 min. Potency, µM (highest dose often 76.8 µM), without a hit: at the highest dose activity, negative = inhibition, most hits filed as inhibitors. actives 0.12% (n = 410,000); also: % is scaled to controls: 0 for no effect and ±100 for the full control effect; nearly all actives have a fitted effect of over 50% in size
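Luminescence from Kinase-Glo Plus, added after a 45-minute room-temperature reaction, served as the end-point read-out. The enzyme and substrate were preincubated with compound before ADP (130 uM final) initiated turnover. Concentration-effect curves came from normalized qHTS data.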
Giardia FBPA inh-1: blocks Giardia fructose-bisphosphate aldolase activity. A8B2U2. purified Giardia FBPA. Potency, µM (titrated, usually from 59.6 µM), inactives show top-dose activity, negative = inhibition, hits mostly inhibitors. actives 0.71% (n = 290,000); also: % is scaled to controls: 0 for no effect and ±100 for the full control effect; nearly all actives have a fitted effect of over 55% in size
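Giardia FBPA (40 nM reagent) was preincubated 10 min at RT with compound (up to 57.5 uM final), then substrate plus GAPDH/TPI/NAD/arsenate coupling system with diaphorase/resazurin was added; resorufin fluorescence (525/598 nm) was read after 20 min.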
RE007 growth inh: less growth of the S. pombe RE007 Vpr strain; actives 0.21% (n = 360,000); Potency, µM (top dose mostly 92.2 µM), for inactives: top-dose activity change, negative = less growth, most hits filed as inhibitors; S. pombe RE007 Vpr strain, BacTiter-Glo ATP luminescence, 24 h; active = well fitted falling curve with a large enough effect; inconclusive = small, poorly fitted or top-dose-only effect; inactive = no such curve, though single readings can be large or run the other way; also: % is scaled to controls: 0 for no effect and ±100 for the full control effect; nearly all actives have a fitted effect of over 50% in size
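Fission yeast strain RE007, carrying one chromosomally integrated HIV-1 vpr copy, was seeded at OD 0.01 in PMG+AL medium with 23 nL pinned compound. After 24 h at 30 °C and 99% humidity, viability was read by BacTiter-Glo luminescence.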
LmPK inh: LmPK (Leishmania mexicana) enzyme inhibition; Q27686; purified LmPK, Kinase-Glo ATP luminescence, 1 h; Potency, µM (highest dose often 57.5 µM), for the others: top-dose activity change, negative = inhibition, usual class: inhibitors; actives 0.37% (n = 290,000); AID 1721; also: % is scaled to controls: 0 for no effect and ±100 for the full control effect
Target sequence (Q27686 whole entry, looked up): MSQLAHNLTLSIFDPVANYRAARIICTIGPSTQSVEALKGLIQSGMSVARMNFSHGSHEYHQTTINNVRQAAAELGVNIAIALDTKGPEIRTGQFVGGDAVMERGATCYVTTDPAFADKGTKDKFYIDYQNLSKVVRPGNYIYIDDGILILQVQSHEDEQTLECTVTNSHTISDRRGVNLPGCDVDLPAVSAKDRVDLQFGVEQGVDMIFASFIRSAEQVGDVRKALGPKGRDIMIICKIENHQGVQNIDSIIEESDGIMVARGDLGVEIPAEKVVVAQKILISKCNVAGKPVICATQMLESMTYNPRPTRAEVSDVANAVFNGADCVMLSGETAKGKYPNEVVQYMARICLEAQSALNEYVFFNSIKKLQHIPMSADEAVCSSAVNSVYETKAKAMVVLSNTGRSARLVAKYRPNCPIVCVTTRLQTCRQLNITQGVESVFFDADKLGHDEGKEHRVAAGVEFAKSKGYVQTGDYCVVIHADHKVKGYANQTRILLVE
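ATP generated from ADP (0.1 mM) and PEP (0.5 mM) by 0.1 nM LmPK over 1 h at room temperature (pH 7.2 imidazole buffer) was detected by coupled luciferase luminescence. Values were normalized to uninhibited and no-enzyme wells.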
NS1 inh: inhibitors of influenza NS1 protein function. Potency, µM (series often up to 46.1 µM), inactives show at the highest dose activity, positive = more growth. actives 0.4% (n = 270,000); calls by dose curve; also: actives are rising curves; nearly all actives have a fitted effect of over 50% in size
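Compounds were scored for reversing the slow growth caused by influenza A NS1 in S. cerevisiae, measured by optical density at 600 nm. Assay medium contained 2% galactose at pH 6.0; NS1-free yeast of the same strain were the positive control.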
Sm TGR inh: inhibitors of Schistosoma mansoni thioredoxin glutathione reductase; actives 3% (n = 360,000); purified TGR, DTNB reduction, TNB absorbance 405 nm; AID 485364; Q962Y6; Potency, µM (highest dose often 114 µM), without a hit: top-dose activity change, negative = inhibition, usual class: inhibitors; also: % is scaled to controls: 0 for no effect and ±100 for the full control effect; nearly all actives have a fitted effect of over 60% in size
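TGR 20 nM + NADPH 100 uM (dispensed conc.), cpd preinc 15 min RT; start with NADPH (500 uM addition) then DTNB (15 mM addition). Kinetic TNB absorbance, 405 nm filter. Four-parameter Hill fit across titration.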
Giardia growth: Giardia lamblia growth inhibition; shares compounds with Giardia FBPA inh-1; Giardia lamblia trophozoite growth inhibition; Potency, µM (titrated, usually from 57.5 µM), for inactives: at the highest dose activity change, negative = inhibition, hits mostly inhibitors; actives 5% (n = 1,500); AID 2785;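 also: trophozoites exposed to compound for 48 h at 37 °C; % is scaled to controls: 0 for no effect and ±100 for the full control effect; nearly all actives have a fitted effect of over 70% in size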
Mammalian tox: mammalian cytotoxicity of Giardia aldolase inhibitor hits | AID 2786 | actives 4% (n = 1,500) | shares compounds with Giardia FBPA inh-1 | mammalian cell viability counter-screen, qHTS | Potency, µM (series often up to 57.5 µM), without a hit: top-dose viability change, negative = toxicity, most hits filed as inhibitors;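 also: Chinese hamster ovary cells used as mammalian cytotoxicity surrogate; viability measured as cellular ATP by luminescence; compound exposure lasted 48 h before reading; % is scaled to controls: 0 for no effect and ±100 for the full control effect; nearly all actives have a fitted effect of over 60% in size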
Giardia FBPA inh-2: confirmation of Giardia fructose-bisphosphate aldolase inhibitors; actives 5% (n = 1,500); AID 2787; shares compounds with Giardia FBPA inh-1; Potency, µM (series often up to 57.5 µM), without a hit: top-dose activity change, negative = inhibition, most hits filed as inhibitors; purified Giardia aldolase enzyme activity, qHTS; also: % is scaled to controls: 0 for no effect and ±100 for the full control effect; nearly all actives have a fitted effect of over 45% in size
Rabbit FBPA inh: rabbit FBP aldolase inhibition by Giardia aldolase hits | Rabbit muscle FBPA enzyme inhibition, selectivity counter-screen | AID 2794 | actives 4% (n = 1,500) | Potency, µM (series often up to 57.5 µM), for the others: top-dose activity, negative = inhibition, hits mostly inhibitors | shares compounds with Giardia FBPA inh-1; also: % is scaled to controls: 0 for no effect and ±100 for the full control effect; nearly all actives have a fitted effect of over 60% in size
Target sequence (P00883 whole entry, looked up): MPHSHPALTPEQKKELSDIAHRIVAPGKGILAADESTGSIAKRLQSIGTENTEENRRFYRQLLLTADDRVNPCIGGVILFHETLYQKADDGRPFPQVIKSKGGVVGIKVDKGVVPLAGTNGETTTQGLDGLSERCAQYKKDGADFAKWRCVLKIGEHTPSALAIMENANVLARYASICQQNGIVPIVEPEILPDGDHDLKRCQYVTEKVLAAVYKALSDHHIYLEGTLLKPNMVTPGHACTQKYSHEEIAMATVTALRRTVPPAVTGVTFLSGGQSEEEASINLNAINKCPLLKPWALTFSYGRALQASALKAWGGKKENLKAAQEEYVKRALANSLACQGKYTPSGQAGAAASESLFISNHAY
GAPDH counter: GAPDH inhibition flagged for Giardia aldolase hits; shares compounds with Giardia FBPA inh-1; actives 6% (n = 1,500); AID 2795; GAPDH coupling enzyme counterscreen, biochemical, qHTS; Potency, µM (doses to about 57.5 µM), without a hit: top-dose activity change, negative = inhibition, most hits filed as inhibitors; also: % is scaled to controls: 0 for no effect and ±100 for the full control effect; nearly all actives have a fitted effect of over 55% in size
Numbers without * were called inactive; ? = inconclusive; nt = no result shown; ! = a repeat was not active; [ ] = another dose, or the depositor's remark. A selection: hits, their analogues and other compounds. The true share with any hit is near 3.5%. Unless noted, calls follow the shape of the dose curve; as a rule, active = well fitted curve in the direction sought with a large enough effect; inconclusive = small, poorly fitted or top-dose-only effect, or another doubt; inactive = no such curve, though single readings can be large; an effect the other way counts as inactive or inconclusive. Potency is read from the fitted curve at half-maximal effect.

SMILES	TbPYK inhibitor	Giardia FBPA inh-1	RE007 growth inh	LmPK inh	NS1 inh	Sm TGR inh	Giardia growth	Mammalian tox	Giardia FBPA inh-2	Rabbit FBPA inh	GAPDH counter
O=S(=O)(c1ccc(Cl)cc1)c1nc(-c2ccco2)oc1N1CCOCC1	-3%	-12%	10%	6%	-1%	-28%	nt	nt	nt	nt	nt
Cc1cccc(OCC(=O)Nc2ccccc2OCc2cc(=O)n3cc(C)ccc3n2)c1	-3%	nt	nt	nt	nt	3%	nt	nt	nt	nt	nt
CCNC(=S)NNc1ccccc1	-8%	11µM*	?	3%	-40%	14µM*	-13%[10.4 µM]	11%	3%	11%	2%
COc1ccc(CN2CCNCC2)c(OC)c1OC	-12%	22µM*!	-5%[18.4 µM]	0%	-2%	?	-4%[10.4 µM]	4%	-1%	1%	19%
O=c1[nH]c(CN2CCCC2)nc2sc3c(c12)CCC3	0%	-6%	-11%	6%	nt	-25%	nt	nt	nt	nt	nt
O=[N+]([O-])c1ccc(-c2ccc(/C=N/Nc3nc(NCc4ccccc4)nc(N4CCOCC4)n3)o2)cc1	0%	-2%	0%	-3%	2%	2%[57.1 µM]	nt	nt	nt	nt	nt
Oc1ccc(CNCc2ccccc2)c2cccnc12	nt	nt	nt	nt	0%	nt	nt	nt	nt	nt	nt
O=C(Nc1ccccc1)C(Cc1ccccc1)N1Cc2ccccc2C1=O (stereo not drawn)	-9%	nt	nt	nt	nt	-2%	nt	nt	nt	nt	nt
COc1ccc(Br)cc1CN1CCN(C(=O)c2ccc(F)cc2)CC1	-7%	16µM*	-13%	1%	-1%	-7%	4%	-11%	5%	12%	-7%
c1ccc(-c2cccc(-c3ccccn3)n2)nc1	0%	7.9µM*	?	-3%	-284%	13%	?	1.3µM*	20%	7%	1%
COc1cc(-c2noc(CSc3nc(-c4ccc(F)cc4)cc(=O)[nH]3)n2)cc(OC)c1OC	8%[15.4 µM]	nt	nt	nt	nt	-1%	nt	nt	nt	nt	nt
Cc1ccc(/C=N/Nc2nncn2N)cc1	0%	?	-18%	1%	-36%	6%	nt	nt	nt	nt	nt
O=C(Nc1nnc(C2=COCCO2)o1)c1ccc(F)cc1	-5%	32µM*	-19%	4%	-23%	5%	?	5%	-7%	-12%	-10%
Nn1cnnc1N/N=C/c1cccc(Cl)c1Cl	-8%	?	-15%	-10%	-5%	14%	-4%[38.3 µM]	-7%	9.2µM*	12µM*	15µM*
CCc1nnc(NC(=O)CN2CCCC(C)C2)s1 (stereo not drawn)	-1%	4µM*	6%	0%	3%	5%	-8%[10.4 µM]	16%	3%	4%	15%
Nc1nc(=S)c2ncn(C3CCCC3)c2[nH]1	-6%	7.1µM*	8%	-5%	6%	-14%	-4%[38.3 µM]	6%	-5%	-5%	-8%
COC(=O)c1ccc(CC(=O)c2c(C)cc(O)cc2O)o1	-23%	16µM*	5%	5%	3%	22µM*	-16%	6%	16µM*	40µM*	?
COc1ccc(Br)cc1CN1CCN(Cc2c[nH]c3ccccc23)CC1	-16%	14µM*	-20%	-5%	-3%	-11%	16µM*	-16%	2%	9%	5%
COc1ccc(-c2n[nH]c(=S)n2N)c(OC)c1	-29%	10µM*	6%	6%	nt	7%	-13%	0%	0%	12%	10%
O=C(CCn1cnnn1)Nc1ccc(Cl)c(Cl)c1	4%	-4%	0%	3%	8%	nt	nt	nt	nt	nt	nt
O=c1c(O)cccc2cc(O)c(O)c(O)c12	-28%	14µM*	?	-3%	-41%	8.9µM*	-16%[38.3 µM]	-18%	10µM*	16µM*	37µM*
C=CCNC(=S)N1CCN(Cc2ccc3c(c2)OCO3)CC1	1%	7.1µM*	3%	2%	14%	-9%	-26%	6%	-8%	9%	-6%
CCc1nnc(N/N=C/c2ccc(N3CCC(C)CC3)c([N+](=O)[O-])c2)n1N	1%	7.1µM*	?	1%	5%	-3%	?	-7%	?	-24%	-27%
O=C(Nc1nc2cc3c(cc2s1)OCCO3)c1ccco1	-18%	nt	?	-27%	-28%	-35%	nt	nt	nt	nt	nt
Cc1cccc(CCNC(=O)c2nn(C)c3c2CSc2ccccc2-3)c1	6%	nt	nt	nt	nt	-24%	nt	nt	nt	nt	nt
SMILES	TbPYK inhibitor	Giardia FBPA inh-1	RE007 growth inh	LmPK inh	NS1 inh	Sm TGR inh	Giardia growth	Mammalian tox	Giardia FBPA inh-2	Rabbit FBPA inh	GAPDH counter
CCCc1cc(=O)n2c(C(=O)Nc3ccc(OCC)cc3)c(C(=O)Nc3ccc(C)cc3)sc2n1	-7%	nt	nt	nt	nt	8%	nt	nt	nt	nt	nt
Cc1cccc(N2CCN(C(=O)c3ccc4c(c3)NC(=O)C(CSCc3cccc(F)c3)N4)CC2C)c1 (stereo not drawn)	-14%	nt	-2%	1%	17%	0%	nt	nt	nt	nt	nt
CCn1c(SCC(=O)c2ccc(C)cc2)nnc1-c1ccoc1C	-9%	-12%	12%	-5%	-13%	?	nt	nt	nt	nt	nt
O=C(Nc1ccccc1F)c1oc2ccccc2c1NC(=O)c1c(F)cccc1F	-2%	nt	nt	nt	nt	9%	nt	nt	nt	nt	nt
Nn1c(C2COc3ccccc3O2)n[nH]c1=S (stereo not drawn)	-10%	6.3µM*	-16%	2%	5%	13%	-15%[38.3 µM]	-4%	?	?	?
Cc1cc(CNC(=O)CC2C(=O)NCCN2CC(c2ccccc2)c2ccccc2)on1 (stereo not drawn)	-4%	-21%	0%	1%	10%	?	nt	nt	nt	nt	nt
COc1ccc(N2CCN(CC(O)COC(c3ccc(F)cc3)c3ccc(F)cc3)CC2)cc1 (stereo not drawn)	5%	16µM*	-18%	-12%	-3%	1%	4%[10.4 µM]	13%	-7%	-8%	3%
Cc1cccc(CSc2ncc(Cl)c(C(=O)Nc3sc4c(c3C(N)=O)CCCC4)n2)c1	1%	nt	nt	nt	nt	3%	nt	nt	nt	nt	nt
Cc1c(N=Nc2c(O)[nH]c(=O)[nH]c2=O)c(=O)n(-c2ccccc2)n1C	4%	16µM*	5%	-3%	nt	-2%	2%[10.4 µM]	22%	-3%	-20%	-9%

Compound activity (PubChem BioAssay)
